Reference: PubChem BioAssay (Tox21)
“And” between values parts separate entries of the source, which are not always exact repeats. Equal values may be shown once. Records with an inconclusive call do not appear. A call without a number means that no potency is given here. The source holds several records for some structures; these can differ, active in one and inactive in another. The source made the active and inactive calls. Unless noted, calls come from the whole dose curve; as a rule, active = well fitted cell-killing curve with a large enough effect in the repeat runs; inconclusive = weak or mixed curves, or effect the other way; inactive = no such curve, though single readings can be large or run the other way.

Test system: not listed separately
Experiment: qHTS assay to identify small molecule agonists of the estrogen receptor alpha (ER-alpha) signaling pathway in the presence of an antagonist - cell viability counter screen (AID 1259386);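 note: cells exposed to compounds for 22 h at 37 °C before the viability read; nearly all actives have a fitted effect of over 30% in size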
Conditions: VM7Luc4E2 viability, CellTiter-Fluor fluorescence, 22 h; series mostly up to 92.4 µM
Outline: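 VM7Luc4E2 cells (endogenous full-length ER-alpha, 4×ERE-luciferase) were held 5 days in phenol red-free medium with 10% charcoal-stripped FBS, plated, then given 10.0nM ICI-182,780 and compounds at 15 concentrations for 22hr at 37C; viability read by CellTiter-Fluor fluorescence.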
Potency is the fitted concentration of half-maximal effect.

SMILES	Potency
O=C(Nc1ccc(Br)cc1)c1cc(Br)cc(Br)c1O	21.6 µM (active) and 9.69 µM (active)
C[C@]12CCC(=O)C(O)=C1CC[C@@H]1[C@@H]2CC[C@]2(C)C(=O)CC[C@@H]12	inactive
CCOCN(C(=O)CCl)c1c(C)cccc1CC	inactive
CCOC(=S)S	inactive
Brc1ccc(Oc2cc(Br)c(Br)cc2Br)c(Br)c1	inactive
O=C(O)CC[N+](=O)[O-]	inactive
C=C(C)[C@H]1Cc2c(ccc3c2O[C@@H]2COc4cc(OC)c(OC)cc4[C@@H]2C3=O)O1	2.77 µM (active) and 96.9 nM (active) and 188 nM (active)
CNC(=O)Oc1cccc2c1OC(C)(C)O2	inactive
Cc1cc(Cl)ccc1OCCCC(=O)O	inactive
CCC(CC)Nc1c([N+](=O)[O-])cc(C)c(C)c1[N+](=O)[O-]	inactive
CCCCOCCOP(=O)(OCCOCCCC)OCCOCCCC	inactive
CC(C)=CC1C(C(=O)OCc2coc(Cc3ccccc3)c2)C1(C)C (centres undefined)	inactive
O=S(=O)(Oc1ccc(Cl)cc1)c1ccc(Cl)cc1	inactive
CCc1cccc(CC)c1N(COC)C(=O)CCl	inactive
NC(=S)Nc1ccccc1	inactive
Cc1ccc(N)c(N)c1	inactive
O=[N+]([O-])c1c(Cl)c(Cl)c(Cl)c(Cl)c1Cl	inactive

SMILES	Potency
O=P(Oc1ccccc1)(Oc1ccccc1)Oc1ccccc1	inactive
CCC(C)c1ccc(O)cc1 (centres undefined)	inactive
N#Cc1cc(Br)c(O)c(Br)c1	inactive
C[C@]12CCC(=O)C[C@@H]1CC[C@@H]1[C@@H]2CC[C@]2(C)[C@@H](O)CC[C@@H]12	inactive
CCN(CC)N=O	inactive
Nc1ccc(-c2ccccc2)cc1	inactive
CCN(CC)C(=O)SCc1ccc(Cl)cc1	inactive
CCCCCCCCC(=O)NCc1ccc(O)c(OC)c1	inactive
O=c1oc2ccccc2c(O)c1C(CC(O)c1ccc(-c2ccc(Br)cc2)cc1)c1ccccc1 (centres undefined)	inactive
Nc1ccc(-c2ccc(N)c(N)c2)cc1N	54.3 µM (active)
Clc1nc(Cl)nc(Cl)n1	inactive
C=CCN(CC=C)C(=O)C(Cl)Cl	inactive
CC(C)(C)c1ccccc1O	inactive
CC(C)(OOC(C)(C)c1ccccc1)c1ccccc1	inactive
CCC(C)(c1ccc(O)cc1)c1ccc(O)cc1	inactive
CCCCCCOC(=O)c1ccccc1C(=O)OCCCCCC	inactive
CCCCC(CC)COC(=O)Cl (centres undefined)	inactive

Target: Progesterone receptor (Homo sapiens) (UniProt P06401)
Experiment: qHTS assay to identify small molecule agonists of the progesterone receptor (PR) signaling pathway (AID 1346784; calls by dose curve; note: nearly all actives have a fitted effect of over 30% in size)
Conditions: PR-UAS-bla HEK293T, beta-lactamase FRET ratio, 16 h; series mostly up to 92.4 µM
Outline: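 HEK 293T PR-UAS-bla reporter cells, 2% charcoal-stripped FBS; 6 hr settle at 37C/5% CO2, compound (DMSO) 16 hr, LiveBLAzer B/G FRET substrate 2 hr RT, fluorescence intensity read.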

Chain of Progesterone receptor (Homo sapiens) (P06401 whole entry, looked up): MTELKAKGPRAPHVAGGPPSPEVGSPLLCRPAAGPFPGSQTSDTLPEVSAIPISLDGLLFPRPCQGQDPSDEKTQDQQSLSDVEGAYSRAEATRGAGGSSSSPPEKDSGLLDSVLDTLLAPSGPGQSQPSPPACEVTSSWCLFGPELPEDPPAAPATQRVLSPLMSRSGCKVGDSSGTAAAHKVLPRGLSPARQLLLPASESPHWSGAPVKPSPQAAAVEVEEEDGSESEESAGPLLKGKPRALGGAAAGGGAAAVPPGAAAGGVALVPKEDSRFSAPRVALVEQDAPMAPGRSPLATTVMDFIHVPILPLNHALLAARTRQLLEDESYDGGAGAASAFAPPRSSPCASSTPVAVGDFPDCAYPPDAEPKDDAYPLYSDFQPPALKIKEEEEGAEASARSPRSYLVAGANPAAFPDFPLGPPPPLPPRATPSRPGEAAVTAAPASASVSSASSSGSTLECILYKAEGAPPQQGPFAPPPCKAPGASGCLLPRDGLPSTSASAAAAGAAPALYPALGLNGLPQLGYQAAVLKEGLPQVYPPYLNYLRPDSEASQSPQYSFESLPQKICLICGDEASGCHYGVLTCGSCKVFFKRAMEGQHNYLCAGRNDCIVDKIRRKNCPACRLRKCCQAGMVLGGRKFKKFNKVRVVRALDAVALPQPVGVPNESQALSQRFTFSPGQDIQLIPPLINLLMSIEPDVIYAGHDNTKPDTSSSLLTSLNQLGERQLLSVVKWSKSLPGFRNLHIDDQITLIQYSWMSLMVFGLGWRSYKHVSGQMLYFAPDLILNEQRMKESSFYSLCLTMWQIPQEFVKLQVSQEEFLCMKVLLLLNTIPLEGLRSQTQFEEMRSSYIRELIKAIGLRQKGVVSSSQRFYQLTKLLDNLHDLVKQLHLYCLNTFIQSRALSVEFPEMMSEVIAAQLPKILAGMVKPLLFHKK

SMILES	Potency
C[C@]12CCC(=O)C(O)=C1CC[C@@H]1[C@@H]2CC[C@]2(C)C(=O)CC[C@@H]12	inactive
Brc1ccc(Oc2cc(Br)c(Br)cc2Br)c(Br)c1	inactive
O=C(O)CC[N+](=O)[O-]	inactive
COP(=S)(OC)Oc1ccc([N+](=O)[O-])cc1	inactive
CCc1cccc(CC)c1N(COC)C(=O)CCl	inactive
Cc1ccc(N)c(N)c1	inactive
O=[N+]([O-])c1c(Cl)c(Cl)c(Cl)c(Cl)c1Cl	inactive
C[C@]12CCC(=O)C[C@@H]1CC[C@@H]1[C@@H]2CC[C@]2(C)[C@@H](O)CC[C@@H]12	3.03 µM (active) and 1.94 µM (active)
CN(C)c1ccc(C(=O)c2ccc(N(C)C)cc2)cc1	inactive
Nc1c(Cl)cc([N+](=O)[O-])cc1Cl	inactive
Clc1nc(Cl)nc(Cl)n1	inactive
CC(C)(C)c1ccccc1O	inactive

Target: Progesterone receptor (Homo sapiens) (UniProt P06401)
Experiment: qHTS assay to identify small molecule antagonists of the progesterone receptor (PR) signaling pathway (AID 1346795; active = well fitted inhibition curve with a large enough effect in the signal ratio in the repeat runs, not every such curve was filed as active; the % refers to the signal ratio)
Conditions: PR-UAS-bla HEK293T, beta-lactamase FRET ratio, 16 h; series mostly up to 92.4 µM
Outline: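 Beta-lactamase reporter, HEK293T PR-UAS-bla line; 2% charcoal-stripped FBS; 6 hr pre-incubation, 37C/5% CO2. Compound + R5020 1 nM final, 16 hr. LiveBLAzer B/G FRET substrate, 2 hr RT; fluorescence intensity read.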

SMILES	Potency
O=C(O)CC[N+](=O)[O-]	inactive
C=C(C)[C@H]1Cc2c(ccc3c2O[C@@H]2COc4cc(OC)c(OC)cc4[C@@H]2C3=O)O1	19.6 µM (active) and 9.69 µM (active) and 11.9 µM (active)
CNC(=O)Oc1cccc2c1OC(C)(C)O2	inactive
COP(=S)(OC)Oc1ccc([N+](=O)[O-])cc1	inactive and 24.3 µM (active)
Cc1cc(Cl)ccc1OCCCC(=O)O	inactive
CC(C)=CC1C(C(=O)OCc2coc(Cc3ccccc3)c2)C1(C)C (centres undefined)	48.6 µM (active)
O=S(=O)(Oc1ccc(Cl)cc1)c1ccc(Cl)cc1	17.5 µM (active) and 17.2 µM (active)
NC(=S)Nc1ccccc1	inactive
O=[N+]([O-])c1c(Cl)c(Cl)c(Cl)c(Cl)c1Cl	inactive
CCC(C)c1ccc(O)cc1 (centres undefined)	inactive
N#Cc1cc(Br)c(O)c(Br)c1	inactive
Oc1cc(Cl)ccc1Oc1ccc(Cl)cc1Cl	13.3 µM (active)
CCN(CC)N=O	inactive
Nc1ccc(-c2ccccc2)cc1	1.99 µM (active)
CCN(CC)C(=O)SCc1ccc(Cl)cc1	25.1 µM (active) and 27.3 µM (active)
CN(C)c1ccc(C(=O)c2ccc(N(C)C)cc2)cc1	27.3 µM (active)
CCCCCCCCC(=O)NCc1ccc(O)c(OC)c1	48.6 µM (active)
Nc1c(Cl)cc([N+](=O)[O-])cc1Cl	30.6 µM (active)
Nc1ccc(-c2ccc(N)c(N)c2)cc1N	48.4 µM (active) and 24.3 µM (active)
Clc1nc(Cl)nc(Cl)n1	inactive
C=CCN(CC=C)C(=O)C(Cl)Cl	inactive
CC(C)(C)c1ccccc1O	inactive
CCC(C)(c1ccc(O)cc1)c1ccc(O)cc1	4.32 µM (active)
